MOR-DOR ag-1: OPRM1-OPRD1 heterodimerization agonism | P35372+P41143 | cells, luminescence | activation, % at 9.3 µM | 340,000 compounds, 0.3% hits | AID 504326
HTR5A ag ctr: counter-screen for OPRM1-OPRD1 agonists: human HTR5A agonism; HTR5A agonist assay, luminescence, cell-based; activation, % at 9.3 µM; 340,000 compounds, 0.61% hits; AID 504692; in the data active = activation mostly above about 9.5%, no sharp cut-off; inactive = mostly below about 7.6%
Target sequence (P47898 whole entry, looked up): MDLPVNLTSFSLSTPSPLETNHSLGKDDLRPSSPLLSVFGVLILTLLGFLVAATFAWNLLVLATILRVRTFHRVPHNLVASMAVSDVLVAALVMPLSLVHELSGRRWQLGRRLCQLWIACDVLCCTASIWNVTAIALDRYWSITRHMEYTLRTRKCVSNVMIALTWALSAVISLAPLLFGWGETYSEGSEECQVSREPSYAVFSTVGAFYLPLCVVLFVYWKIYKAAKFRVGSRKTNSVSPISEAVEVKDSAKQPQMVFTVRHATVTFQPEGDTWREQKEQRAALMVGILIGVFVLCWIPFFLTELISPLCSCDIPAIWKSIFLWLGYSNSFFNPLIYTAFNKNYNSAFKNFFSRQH
OPRM1-OPRD1 inv: mu-delta opioid heterodimer inverse agonism. inhibition, % at 9.3 µM. cell-based MOR-DOR heterodimer luminescence. AID 504357. 340,000 compounds, 0.21% hits; in the data active = inhibition above about 22%, passing the limit was not always enough
HTR5A inv ctr: counter-screen for OPRM1-OPRD1 inverse agonists: human HTR5A inverse agonism; P47898; HTR5A cell line, luminescence; inhibition, % at 9.3 µM; 340,000 compounds, 0.083% hits; AID 504634; in the data active = inhibition mostly above about 23%, no sharp cut-off; inactive = mostly below about 18%
MOR-DOR ag-2: opioid heterodimer agonism, HTR5A counter-screen | shares compounds with HTR5A ag ctr | U2OS counter-screen cells, complementation luminescence, 3 h | activation, % at 9.3 µM | 800 compounds, 13% hits | AID 504913
HTR5A ag confirm: confirmation of human HTR5A agonists. HTR5A agonist cell assay, luminescence. shares compounds with HTR5A ag ctr. AID 504915. activation, % at 9.3 µM. 800 compounds, 17% hits; in the data active = activation above about 17%
Hits are given with their value; - = inactive; . = no result given. Rows were chosen to be rich in hits. Some 1.1% of all compounds tested hit in one or more screens of this group. Cut-off read from the data, not from the text of the source, unless noted: active = activation above about 18%; inactive = the rest.

SMILES	MOR-DOR ag-1	HTR5A ag ctr	OPRM1-OPRD1 inv	HTR5A inv ctr	MOR-DOR ag-2	HTR5A ag confirm
Cc1cc(OC(C)C(=O)NCCCN2CCOCC2)c2c(C)c(C)c(=O)oc2c1 (stereo not given)	-	-	-	-	.	.
O=C(OCc1cc(=O)n2ccsc2n1)c1ccccc1NCCO	-	-	-	-	.	.
Cc1ccc(S(=O)(=O)Nc2ccccc2N=Cc2ccc([N+](=O)[O-])cc2[N+](=O)[O-])cc1	-	-	-	-	.	.
CN(C)S(=O)(=O)c1ccc(-c2csc(N/N=C/c3ccco3)n2)cc1	-	-	-	-	.	.
COc1ccc2oc(=O)c(C(=O)N3CCc4ccccc43)cc2c1	-	15	-	-	-	-
Cn1c(NC(=O)c2cccc(Cn3cc(Cl)cn3)c2)nc2ccccc21	-	-	-	-	.	.
O=C(CNC(=O)c1ccco1)Nc1ccc(Cl)cc1	-	21.4	-	-	-	-
CCC(C)Sc1ccc([C@@H]2[C@H]3C(=O)N(CC)C(=O)[C@H]3[C@]3(C(=O)OC)CCCN23)cc1OC (stereo not given in full)	-	-	-	-	.	.
CC(C)N=c1scc(-c2cccs2)n1/N=C/c1ccc(O)c(O)c1O	-	14	-	-	20	-
COc1ccc(C(=O)COc2ccc(C(C)=O)cc2OC)cc1OC	-	-	-	-	.	.
O=C(NCCc1c[nH]c2ccccc12)C(=O)Nc1cc2c3c(c1)CC(=O)N3CCC2	-	16	-	-	31	-
COc1cccc(C2N(Cc3ccccc3)C(=O)C2(F)F)c1OC (stereo not given)	-	16	-	-	-	-
COc1ccc(N2CCN(C(c3cccs3)C(C)NC(=O)c3ccco3)CC2)cc1 (stereo not given)	-	-	-	-	.	.
CC(=O)Nc1ccc(NC(=O)COc2cccc3c2OC(C)(C)C3)cc1	-	-	-	-	.	.
COCCC(=O)Nc1ccc2c(c1)CN(C(=O)CCSC)CC2	-	-	-	-	.	.
Cc1ccc(C(=O)N2CCCC(N3CCN(c4cccc(C(F)(F)F)c4)CC3)C2)s1 (stereo not given)	-	15	-	-	-	-
Cc1ccc(Cn2c(=N)n(CC(=O)c3ccccc3)c3ccccc32)cc1	-	21	-	-	-	-
CC(=O)C1CCC2C3CCC4=CC(=O)CCC4(C)C3(F)C(O)CC12C (stereo not given)	-	-	-	-	.	.
CCn1c(N2CCN(S(=O)(=O)c3ccc(OC)cc3)CC2)nc2ccccc21	-	18.1	-	-	-	37.1
COc1cc(C(=O)OCC(=O)c2ccc(S(=O)(=O)N3CCCCC3)cc2)cc(OC)c1OC	-	-	-	-	.	.
COc1ccc(C(=O)Nc2cccc([N+](=O)[O-])c2)cc1Br	-	19	-	-	-	-
O=C(NCCc1ccc(Cl)cc1)C1CCC(=O)N1Cc1ccc(F)cc1 (stereo not given)	-	17	-	-	-	-
O=C(CNc1cccc(C(F)(F)F)c1)Nc1cccc(S(=O)(=O)N2CCCC2)c1	-	19	-	-	-	-
COc1ccc(NC(=O)CSc2nnc(Cc3cccn3C)n2-c2ccc(C)cc2)cc1OC	-	15.1	-	-	-	-
COc1ccc(OC)c(NC(=S)N(CCc2c(C)[nH]c3ccc(C)cc23)Cc2cccs2)c1	-	24	-	-	-	-
SMILES	MOR-DOR ag-1	HTR5A ag ctr	OPRM1-OPRD1 inv	HTR5A inv ctr	MOR-DOR ag-2	HTR5A ag confirm
COc1cc(/C=N/NC(=O)c2ccccc2O)ccc1OCC(=O)Nc1ccccc1	-	-	-	-	.	.
CCCCN1CCN=C1N(C)C	-	-	-	-	.	.
COc1cc(C2/C(=C(\O)c3ccc4c(c3)CC(C)O4)C(=O)C(=O)N2CCCn2ccnc2)cc(OC)c1OC (stereo not given)	-	-	-	-	.	.
CCOC(=O)C1(CC2CCCCO2)CCN(Cc2nccn2-c2ccc(OC)cc2)CC1 (stereo not given)	-	-	-	-	.	.
COc1ccc(C(CCN2CCCC(C)C2)c2c(OC)cc(OC)c3c(-c4ccccc4)cc(=O)oc23)cc1 (stereo not given)	-	22.6	-	-	-	-
COc1ccc(S(=O)(=O)N2CCN(Cc3cc(=O)n4ccccc4n3)CC2)cc1	-	16	-	-	-	-
Cc1ccc(C(=O)NC(C)c2ccc(F)cc2)cc1 (stereo not given)	-	-	-	-	.	.
CCn1c(N2CCN(C(=O)C34CC5CC(CC(C5)C3)C4)CC2)nc2ccccc21	-	31.2	-	-	159.4	-
O=C(NN1C(=O)c2ccccc2C1=O)C1CC2CCC1C2 (stereo not given)	-	14.4	-	-	-	-
CC(C)(C)OC(=O)C[C@@H]1C/C=C\C[C@@H](CC(=O)N[C@H](CO)Cc2ccccc2)C(=O)N2CCC[C@@H]2COC1=O	-	16	-	-	23	-
O=C(O)c1ccccc1C(=O)c1ccc2c(c1)CCC2	-	-	-	-	.	.
Cc1ccccc1N1CCN(C2CCCN(C(=O)c3cn4cccc(C)c4n3)C2)CC1 (stereo not given)	-	-	-	-	.	.

High-throughput results (PubChem)
